Screening results as filed in PubChem.
Only some compounds are listed: those with a hit (about 3.5% of all), similar ones and a draw of the others.
LEDGF integ inh: blocks HIV-1 LEDGF/p75-dependent DNA integration; 370,000 compounds, 0.64% hits; inhibition, % at 3.7 µM; AID 743269; TR-FRET IN-LEDGF/p75 DNA integration, Eu/Cy5;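 active = inhibition above the screen-wide mean plus 3 SD, cut at about 13% in these data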;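 also: signal is the Cy5 over europium emission ratio at 671 and 618 nm; 0% = plate median of compound wells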
rCAG binder: binds r(CAG) RNA repeats; AID 651821; r(CAG) RNA repeat, TO-PRO-1 dye displacement fluorescence; inhibition, % at 3 µM; 370,000 compounds, 1.3% hits;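 active = inhibition above the plate cutoff, the mean of all test compounds on that plate plus 3 SD, cut at about 35% in these data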;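 also: 0% = DMSO alone and 100% = 100 µM mitoxantrone as full dye displacement; higher means more dye released from RNA so lower well fluorescence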
DNMT1 inh: DNMT1 (human) enzyme inhibition; DNMT1 molecular beacon, Hinp1I cleavage, fluorescence; AID 588458; 360,000 compounds, 0.83% hits; P26358; inhibition (reported as % activation of signal), % at 10 µM; in the data active = inhibition above about 50%
PG9 Ab binder: binds the HIV-1 gp120 antibody PG9; 360,000 compounds, 0.43% hits; TR-FRET gp120-PG9 antibody binding; inhibition, % at 6.7 µM; in the data active = inhibition above about 8.5%
UHRF1 MBD2 ctr: human UHRF1 methylated DNA binding inhibitors; UHRF1 binding to methylated oligo, TR-FRET; inhibition, % at 4.4 µM; 370,000 compounds, 0.75% hits; AID 687016; in the data active = inhibition above about 21%;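 also: UHRF1 SRA domain binding a hemimethylated CpG hairpin DNA probe; 0% = median of test compound wells and 100% = reference inhibitor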
MBD2 DNA inh: inhibitors of human MBD2 binding to methylated oligonucleotide | TR-FRET | inhibition, % at 4.4 µM | 370,000 compounds, 0.31% hits; in the data active = inhibition above about 13%
Beacon interf DR: shows spectral interference in the DNMT1 beacon assay | shares compounds with DNMT1 inh | molecular beacon fluorescence, spectral interference counter-screen | IC50, µM | 200 tested, under 10 active; call rule not given here
DNMT1 inh conf: DNMT1 inhibition confirmation, single concentration; shares compounds with DNMT1 inh; DNMT1 molecular beacon HinP1I cleavage, fluorescence; inhibition, % at 10 µM; 2,300 compounds, 8% hits; AID 602385;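 active = average inhibition of at least 30% in the single-concentration confirmation test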
DNMT1 interf: beacon fluorescence artifact counter-screen. DNMT1 molecular beacon spectral interference counterscreen, fluorescence 485/520. shares compounds with DNMT1 inh. 2,300 compounds, 1% hits. activation (fluorescence interference), % at 10 µM;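 active = activation of at least 30% at 10 µM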;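 also: DNMT1 catalytic domain with a HinP1I cleavage step and a FAM/dabcyl DNA beacon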
An asterisk follows results filed as active; nt = no result shown.

SMILES	LEDGF integ inh	rCAG binder	DNMT1 inh	PG9 Ab binder	UHRF1 MBD2 ctr	MBD2 DNA inh	DNMT1 inh conf	DNMT1 interf	others
Cc1cc(NC(=O)Nc2cccc(Cl)c2)no1	-1	3	8	-2	1	-1	nt	nt
N=c1c(S(=O)(=O)c2ccc(Br)cc2)cc2c(=O)n3ccccc3nc2n1Cc1ccco1	6	27	86*	1	0	-1	5	0
Cc1cccn2c(=O)c3cc(C(N)=S)c(=N)n(CCCOC(C)C)c3nc12	-1	6	62*	-1	-9	-9	4	0
O=C(O)c1cccc(S(=O)(=O)Nc2cccc(S(=O)(=O)Nc3ccc(Br)cc3)c2)c1	3	31	-2	-1	-2	3	nt	nt
CCOC(=O)C1(C)CCCCCN1C(=O)c1ccc(C(F)(F)F)nc1C (stereo not given)	2	-3	1	1	-1	1	nt	nt
Cc1[nH]n(C)c(=O)c1[N+](=O)[O-]	-2	0	56*	-1	-1	3	2	3
O=C(Nc1ccc2c(c1)OCO2)c1csc([C@H]2C[C@H](O)[C@@H](CO)O2)n1	2	1	0	1	-1	3	nt	nt
C=CCNc1nc(C(=O)OCC(=O)c2cccc(Br)c2)cs1	-2	26	59*	0	-1	2	22	-2
CCOc1cc(/C=C2/NC(=S)NC2=O)ccc1OCc1ccc([N+](=O)[O-])cc1	2	6	52*	-2	0	-1	3	9
Cc1cc(S(=O)(=O)N2CCN(c3ccccn3)CC2)c(C)cc1Cl	1	-5	1	-1	4	2	nt	nt
CN1CCN(C(=O)CCN2C(=O)c3ccccc3C2=O)CC1	-4	0	51*	0	0	1	1	2
Fc1ccccc1COc1ccc(Br)cc1CNCC1CCCO1 (stereo not given)	2	-3	6	1	2	4	nt	nt
COC(=O)C[C@@H]1CC[C@H]2[C@H](COc3ccc(NC(=O)Nc4ccc(Cl)cc4)cc3C(=O)N2C)O1	3	5	nt	nt	0	-7	nt	nt
COc1ccc(C2=Nc3ccccc3N(C(=O)c3ccncc3)C2C(=O)NC(C)C)cc1 (stereo not given)	4	2	nt	0	-5	-6	nt	nt
CCN1C(=O)S/C(=C/c2cn(C)c3ccccc23)C1=O	-4	3	5	-1	2	5	nt	nt
CN(C(=O)CNC(=O)c1ccccc1OCC(=O)Nc1ccc(I)cc1)c1ccccc1	1	3	nt	nt	-1	-2	nt	nt
CCCCCC(=O)N1C[C@@H](n2cc(C3CC3)nn2)[C@H](O)C[C@@H]1c1ccc(Cl)cc1	-5	2	0	-2	3	6	nt	nt
CC(C)C(=O)N1CCC(Oc2cccnc2)CC1	0	1	nt	nt	1	2	nt	nt
O=C(CN1CCN(Cc2ccc(F)cc2)CC1)Nc1ccccc1F	-3	-9	0	0	4	2	nt	nt
CCn1c(-c2nn(C)cc2Cl)n[nH]c1=S	-2	-2	-2	0	1	-1	nt	nt
CCn1c(SCC(=O)NC(=O)NCc2ccco2)nc2sc(C)c(C)c2c1=O	7	17	78*	1	15	1	2	4
Cc1csc(NC(=O)c2ccc(COc3ccccc3F)o2)n1	2	6	nt	nt	-2	9	nt	nt
CCC(=O)Nc1ccc2nc3c(=O)[nH]c(=S)[nH]c3nc2c1	-3	12	55*	-12	2	-3	4	3
CCc1nn(CC(=O)NCCCc2ccccc2)c(=O)c2cc3cc(F)ccc3n12	nt	nt	51*	nt	nt	nt	0	-1
Cc1cc(C)cc(Nc2nc3c(S(=O)(=O)c4ccccc4)nnn3c3ccccc23)c1	-4	2	54*	-1	3	1	3	-4
SMILES	LEDGF integ inh	rCAG binder	DNMT1 inh	PG9 Ab binder	UHRF1 MBD2 ctr	MBD2 DNA inh	DNMT1 inh conf	DNMT1 interf	others
CCOc1ccccc1OCCC(=O)NNC(=O)Cn1nc(C)cc1C	-2	0	4	1	16	2	nt	nt
CCOC(=O)/C(C#N)=C/c1ccc(OCC(=O)Nc2ccc(C)c(C)c2)c(OC)c1	0	-1	54*	-1	0	4	2	-2
O=C(Nc1ccc2c(c1)OCCO2)C(CCc1ccccc1)N1CCC(Cc2ccccc2)CC1 (stereo not given)	-4	5	-5	-2	-1	0	nt	nt
Cc1cccn2c(=O)c3cc(C#N)c(=NC(=O)c4ccco4)n(Cc4ccco4)c3nc12	3	11	61*	1	-3	-6	0	3
CC(=O)NC(c1cccc(F)c1)c1nc(-c2cc(F)cc(Cl)c2)cs1 (stereo not given)	1	4	59*	1	4	8	5	7
NC(c1csc(Nc2ccc(C(=O)c3ccccc3)cc2)n1)c1ccccc1Cl (stereo not given)	0	6	-36	1	0	4	nt	nt
COc1cc(OC)cc(C(=O)NC(C(=O)OCn2nnc3ccccc3c2=O)C(C)C)c1 (stereo not given)	-4	-2	87*	1	1	-1	5	3
CC(C)(C)CC(=O)Nc1cccc2c1CCCC2	0	7	61*	-2	15	5	32*	3	Beacon interf DR=>99
COc1cc(OC)c2ccc(=O)oc2c1C(CC(=O)N1CCCC1)c1ccc2c(c1)OCO2 (stereo not given)	2	-1	72*	-1	5	0	0	-4
Cc1ccccc1Nc1nnc(SCc2cc(=O)n3ccsc3n2)s1	3	5	4	-4	-3	-4	nt	nt
COc1cc2cc3c(N)c(C(=O)NCc4ccco4)sc3nc2cc1OC	nt	nt	-4	nt	nt	nt	nt	nt
Cc1nn(-c2ccccc2Cl)c(Cl)c1/C=N/Nc1cccc(C(=O)O)c1	1	19	-1	-3	1	3	nt	nt
Cc1ccc(Cl)cc1N1CCN(C(=O)CSc2ccsc2[N+](=O)[O-])CC1	-1	18	63*	-1	-3	3	0	-1
O=C(CN(CCc1ccccc1)S(=O)(=O)c1ccc(F)cc1)N1CCOCC1	0	5	nt	nt	1	-1	nt	nt
O=C1Nc2ccc(S(=O)(=O)NCc3ccco3)c3cccc1c23	4	8	63*	-4	-2	-10	1	78*
Cc1ccccc1Nc1nc(N)[nH]c(=O)c1N=O	-2	7	-6	-6	-11	-10	nt	nt
Cc1cc(OCc2nc(N)nc(N)c2-c2ccc(Cl)c(Cl)c2)ccc1[N+](=O)[O-]	3	7	-4	0	3	9	nt	nt
C[C@@H]1CN([C@@H](C)CO)C(=O)CCCn2nncc2CO[C@H]1CN(C)C(=O)c1ccc2ccn(C)c2c1	-1	-1	2	0	-1	3	nt	nt
COC(=O)[C@]12C[C@H](CC(=O)NCCCN3CCCC3=O)C(=O)N(Cc3ccccc3)C1=C[C@H](COCc1ccccc1)O[C@@H]2C	3	0	nt	nt	1	1	nt	nt
